In the library only some 2.1% were active in any assay of this set; here they are far more common.
EP2 antag: blocks the human prostaglandin E2 receptor EP2 | P43116 | C6 glioma cells expressing human EP2, cAMP TR-FRET; cells stimulated with saturating PGE2 | inhibition, % at 25 µM | 0.52% of 260,000 active | AID 1422;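 active = percent inhibition above 40 after rounding to a whole number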;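 note: rat C6 glioma host cells with rolipram phosphodiesterase inhibitor present; the protocol text gives 20 µM as final concentration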
Target sequence (P43116 whole entry, looked up): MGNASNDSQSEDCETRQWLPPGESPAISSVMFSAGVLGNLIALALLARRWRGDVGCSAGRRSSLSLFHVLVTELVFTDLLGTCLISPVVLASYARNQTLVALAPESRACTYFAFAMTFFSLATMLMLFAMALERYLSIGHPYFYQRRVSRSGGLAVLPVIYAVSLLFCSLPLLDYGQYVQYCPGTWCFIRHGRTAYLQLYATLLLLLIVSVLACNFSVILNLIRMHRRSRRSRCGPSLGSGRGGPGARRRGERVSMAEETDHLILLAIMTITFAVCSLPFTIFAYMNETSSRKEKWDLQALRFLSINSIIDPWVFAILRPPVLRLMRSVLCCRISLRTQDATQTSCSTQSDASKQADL
Avidin fluor: avidin bead compound fluorescence profile | fluorescence (KMESF) at 10 µM | Avidin beads, compound fluorescence 488/530 nm, flow cytometry; hits give high values | 0.38% of 220,000 active; in the data active = fluorescence above about 47
GSH bead fluor: compound fluoresces at 488/530 nm on GSH beads. GSH beads flow cytometry, compound fluorescence 488/530 nm; hits give high values. fluorescence (KMESF) at 10 µM. 0.25% of 190,000 active. AID 1776; in the data active = fluorescence above about 89;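 note: glutathione beads carrying GST-tagged Bcl family fusion proteins plus one bare bead set; values are compound well signal with DMSO vehicle wells as background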
Efa HMGR inh: blocks class II HMG-CoA reductase of Enterococcus faecalis. AID 1066. 0.41% of 190,000 active. inhibition, % at 10 µM. purified E. faecalis HMGR, NADPH absorbance 340 nm kinetic;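 active = inhibition above a set limit, the median over all tested compounds plus 3 SD, cut at about 9.5% in these data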;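 note: enzyme runs in reverse so mevalonate oxidation gives rising NADPH absorbance; 0% = complete reaction with DMSO and 100% = background rate lacking mevalonate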
EP2 mod: modulates human prostaglandin E2 receptor EP2 signaling; AID 940; induction, % at 25 µM; P43116; EP2-expressing cells, cAMP HTRF FRET, PGE2 co-stimulation; 0.83% of 260,000 active;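 active = compounds whose cAMP rise, as percent of the full-agonist control response, exceeds 60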;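 note: rat C6 glioma line stably carrying human EP2 under a CMV promoter; the protocol text gives 20 µM as final concentration; 100% = response of wells given 1 µM PGE2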
Starred values were filed as active, the others as inactive; nt = no result shown; ! = not active in a repeat.

SMILES | EP2 antag | Avidin fluor | GSH bead fluor | Efa HMGR inh | EP2 mod
CC(C)(C)c1ccc(C(=O)N2CCN(CC(=O)NC3CCCCC3)CC2)cc1 | 12 | nt | nt | nt | -26
Cn1c(SCC(=O)N2CCCC2)nnc1-c1ccccc1 | 8 | nt | nt | nt | -9
COc1cc(OC)cc(-n2nnnc2SCC(=O)Nc2ccccc2C)c1 | 3 | nt | nt | nt | -47
COC(=O)c1cc([N+](=O)[O-])c(-n2cncn2)c([N+](=O)[O-])c1 | 77* | 12 | 11 | -8 | 25
CCCSc1nc2c(cnn2-c2ccccc2)c(=O)n1N | 5 | 7 | nt | nt | -38
COCCCNC(=S)N(Cc1cc2ccc(C)cc2[nH]c1=O)C1CCCCC1 | 31 | nt | nt | nt | -24
O=C(CSc1nnnn1-c1ccccc1)Nc1ccc(N2CCOCC2)c(Cl)c1 | 19 | 8 | 11 | 15* | -12
CCN1CCCc2cc(CN(CCN3CCOCC3)C(=S)Nc3ccccc3C)ccc21 | 3 | 6 | 20 | 10* | 15
O=C(CC1CCCC1)NCCn1nc(-c2ccco2)ccc1=O | nt | nt | nt | nt | -24
CSc1ccc(Cl)c(C(=O)NCc2ccco2)c1 | 15 | 3 | 250* | -1 | -8
Cc1occc1-c1nnc(SCC(=O)N2CCCCC2)o1 | 7 | 10 | 24 | 13* | 16
O=C(C1CC=CCC1)N1CCCC(c2ncncc2-c2ccncc2)C1 (stereo unspecified) | nt | nt | nt | nt | -11
Cc1ccc(N(C(=O)Cc2cccs2)C(C(=O)NC2CCCC2)c2cccs2)cc1 (stereo unspecified) | 11 | nt | nt | nt | 80*
CNCc1ccccc1Sc1cccc(O)c1 | 7 | 3 | 6 | 2 | 7
CC(C)Sc1nc2c(c(=O)[nH]c(=O)n2C)n1CCCc1ccccc1 | 9 | nt | nt | nt | 71*
CCCCCn1c(Sc2ncccn2)nc2c1c(=O)[nH]c(=O)n2C | 7 | 3 | 22 | -5 | -1
COc1cc(NS(=O)(=O)c2ccc(C)cc2)ccc1-n1cnnn1 | 153* | 11 | 13 | -1 | 21
Cc1cc(C)n(CC(=O)N2CCCC(c3[nH]ncc3-c3ccncc3)C2)n1 (stereo unspecified) | nt | nt | nt | nt | 4
COc1ccc(N2CCN(C(=O)COc3ccc4ccccc4c3)CC2)cc1 | 9 | 53* | 17 | 1 | -1
CCCOc1ccc(C(=O)Nc2cc(NC(=O)c3ccco3)ccc2OC)cc1 | 18 | nt | nt | nt | -28
CCc1ccc2[nH]c(=O)c(CN(Cc3ccccc3)Cc3nnnn3C3CCCCC3)cc2c1 | 17 | nt | nt | nt | 74*
CCC(=O)Nc1cccc(NC(=O)c2ccc([N+](=O)[O-])o2)c1 | 98* | nt | nt | nt | -101
O=C(Nc1ccccc1N1CCCCC1)c1cccs1 | 4 | 14 | 34 | 1 | 61*
Cc1ccc(-c2cccc(C(=O)NCCc3ccccc3)n2)c2ccccc12 | 6 | 10 | 18 | 3 | 14
FC(F)(F)c1cc(CCN2C(=S)NC[C@@H]2c2ccccc2)cc(C(F)(F)F)c1 | 9 | 19 | nt | nt | 17
SMILES | EP2 antag | Avidin fluor | GSH bead fluor | Efa HMGR inh | EP2 mod
Cc1ccc(S(=O)(=O)n2c(N)nc3ccccc32)cc1 | 6 | nt | nt | nt | 32
CC(C)CN1Cc2cccc(C(=O)N3CCC4(CC3)NC(=O)c3ccccc3O4)c2C1=O | 13 | nt | nt | nt | 1
CCOC(=O)CSc1nc(CC)nc2ccccc12 | 9 | 22 | 10 | -1 | 38
Cc1nc(SCC(=O)NCc2ccco2)c2c3c(sc2n1)CCCC3 | 17 | 8 | 5 | 2 | 1
O=C(CCCc1nc(-c2ccccc2)no1)N1CCOCC1 | 5 | 3 | 248* | -1 | 0
CCNC(=S)NNC(=O)c1cc(-c2cccnc2)nc2ccccc12 | 44* | 14 | 7 | 2 | 22
Cc1ccc(S(=O)(=O)Oc2ccccc2/C=N/O)cc1 | 7 | 8 | 7 | 0 | 3
O=C(CCN1CCCCC1)N1CCc2c([nH]c3ccccc23)[C@H]1c1cccnc1 | 43* | nt | nt | nt | 5
Cc1n(N)c2ccccc2[n+]1CC(=O)c1ccc(Cl)cc1 | 8 | nt | nt | nt | -25
CN(Cc1ccccc1OCc1ccccn1)Cc1n[nH]c2c1CCCC2 | 4 | nt | nt | nt | -54
CCc1nn(CC(=O)NC2CCCC2)c(=O)c2cc3sc(C)cc3n12 | nt | nt | nt | nt | -42
Cc1ccc(NC(=O)CCc2ccc(S(=O)(=O)N3CCOCC3)cc2)c(C)c1 | 5 | 7 | 13 | 15* | 1
CCCc1cc(=O)n2[nH]c(NCc3ccccc3Cl)nc2n1 | 11 | 29 | 17 | -7 | 29
Cc1cc(C)c2c(c1)-c1cc(C)nn1C(c1ccc3c(c1)OCO3)N2 (stereo unspecified) | 6 | 7 | 57 | -1 | 64*
COC(=O)c1ccccc1OCCOc1ccccc1C(=O)OC | 15 | 10 | 24 | 4 | 20
Nc1cc(-c2cccs2)nn(CC(=O)N2CCOCC2)c1=O | 4 | nt | nt | nt | -5
Cc1ccc2[nH]c(=O)c(CN(Cc3cccs3)Cc3nnnn3C3CCCC3)cc2c1 | 15 | nt | nt | nt | 75*
COc1ccccc1CNC(=O)C1CC(c2ccccc2[N+](=O)[O-])=NO1 (stereo unspecified) | 14 | 49* | 11 | 2 | 3
Cc1nc2ccccn2c1C(=O)N=Nc1c(O)n(CCC(C)C)c2ccccc12 | 51* | 26 | 10 | -4 | -16
O=C(O)[C@H](Cc1ccc(O)c([N+](=O)[O-])c1)N1C(=O)c2ccccc2C1=O | 51* | nt | nt | nt | 10
CCC(=O)N1CCN(c2ccc(NC(=O)c3ccc([N+](=O)[O-])o3)cc2Cl)CC1 | 25 | 6 | 22 | 0 | -41
COc1ccc(/C(O)=C2/C(=O)C(=O)NC2c2ccc(F)cc2)cc1OC (stereo unspecified) | 13 | nt | nt | nt | 70*
COc1ccc([C@@H]2C[C@H](C(=O)NC(C)C)N(C)S(=O)(=O)N2)cc1 | nt | nt | nt | nt | -13
CCc1cc2ccc(OC)cc2nc1SCC(=O)Nc1ccc2c(c1)OCO2 | 12 | nt | nt | nt | 76*
CCC(c1nnnn1Cc1ccco1)N(Cc1cccs1)Cc1cc2ccc(C)c(C)c2[nH]c1=O (stereo unspecified) | 14 | nt | nt | nt | 22
SMILES | EP2 antag | Avidin fluor | GSH bead fluor | Efa HMGR inh | EP2 mod
CCOc1ccc(C2C(C#N)=C(N)Oc3cc(C)oc(=O)c32)cc1 (stereo unspecified) | 4 | 21 | 11 | 16* | 1
COc1ccc2nc(SCC(=O)Nc3ccc(N(C)C)cc3)c(C#N)cc2c1 | 7 | nt | nt | nt | -25
COc1ccc(C2=CC3=C(Br)C(=O)C(C)(O)C(=O)C3=CO2)cc1 (stereo unspecified) | 134* | 10 | nt | nt | -29
CC(=O)c1cc(C#N)c(SCC(=O)OC(C)(C)C)nc1C | 10 | 138* | 26 | -2 | 40
O=C(COc1ccccc1)NC(=S)Nc1ccc2c3c(cccc13)CC2 | 20 | 18 | 10 | -1 | 55
c1ccc(Cn2nnnc2C(c2ccc3ncccc3c2)N2CCN(C3CCCCC3)CC2)cc1 (stereo unspecified) | 8 | nt | nt | nt | 10
